According to ChEMBL document CHEMBL2218924, “A broad activity screen in support of a chemogenomic map for kinase signalling research and drug discovery” (Biochem J, 2013):

target: Aurora kinase B (Homo sapiens) (UniProt Q96GD4); details: at 10 µM
Sequence (Q96GD4 whole entry): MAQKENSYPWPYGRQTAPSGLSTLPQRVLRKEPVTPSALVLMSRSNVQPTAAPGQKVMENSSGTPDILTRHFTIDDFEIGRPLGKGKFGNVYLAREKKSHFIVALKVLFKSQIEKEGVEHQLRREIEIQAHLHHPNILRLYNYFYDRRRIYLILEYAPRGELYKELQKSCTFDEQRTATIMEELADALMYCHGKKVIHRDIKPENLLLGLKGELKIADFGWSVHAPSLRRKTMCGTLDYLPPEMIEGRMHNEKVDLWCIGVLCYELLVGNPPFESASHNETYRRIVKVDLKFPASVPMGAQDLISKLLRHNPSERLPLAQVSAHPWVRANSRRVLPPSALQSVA

SMILES	residual activity [%]
CCN(CC)CCCCN1c2ccccc2Oc2ccc(Cl)cc21	103
O=[N+]([O-])c1ccc(-c2nc(-c3ccc(F)cc3)c(-c3ccncc3)[nH]2)cc1	90
Cc1ccc(S(=O)(=O)/C=C/C#N)cc1	88
COc1cc2ncnc(Nc3ccc(NC(=O)c4ccccc4)cc3)c2cc1OC	0
Cn1nc2c3c(cccc31)C(=O)c1ccccc1-2	6
Cc1nc2cc3nc(-c4cccs4)cnc3cc2n1C	16
COc1cc2ncnc(N3CCN(C(=O)Nc4ccc(Oc5ccccc5)cc4)CC3)c2cc1OC	7
CC(C)n1cnc2/c(=N/c3cccc(Cl)c3)nc(NCCO)[nH]c21	3
Cc1cc(Nc2nc(-c3ccccc3)nc3ccccc23)n[nH]1	0
Cc1cncc2cccc(S(=O)(=O)N3CCCN(C(=O)CN)C[C@H]3C)c12	3
Cc1cccc(-c2[nH]c(C(C)(C)C)nc2-c2ccc3c(c2)OCO3)n1	95
N#Cc1cnc2cnc(NCc3cccnc3)cc2c1Nc1ccc(F)c(Cl)c1	1
COc1ccc(S(=O)(=O)N(CCO)c2ccccc2CN(C)C/C=C/c2ccc(Cl)cc2)cc1	95
c1ccc2c(-c3ccncc3)c[nH]c2c1	70
c1ccc(-c2n[nH]cc2-c2ccnc3ccccc23)nc1	51
O=C(Nc1cccc(Nc2nccc(Nc3cccc(C(F)(F)F)c3)n2)c1)C1CC1	2
O=C1Nc2cc(Br)ccc2/C1=C1/Nc2ccccc2/C1=N\O	-1
COc1ccc(OC)c2c(=S)c3ccccc3[nH]c12	52

SMILES	residual activity [%]
COc1cc2ncc(-c3ccccc3)nc2cc1OC	50
O=C1NC(=O)c2c1c1c3ccccc3[nH]c1c1[nH]c3cc(Br)ccc3c21	4
O=C(Nc1cccc(Nc2cc(Nc3cccc(C(F)(F)F)c3)ncn2)c1)C1CC1	30
N#CCCc1ccc2c(c1)-c1[nH]c3ccc([N+](=O)[O-])cc3c1CC(=O)N2	1
O=C1Nc2ccc(Br)cc2/C1=C\c1cc2c([nH]1)CCCC2	8
Nc1nc(Nc2ccc(S(N)(=O)=O)cc2)nn1C(=S)Nc1c(F)cccc1F	0
Nc1cccc(-c2cc3c(Oc4cccc(O)c4)ncnc3[nH]2)c1	0
Cc1cc2ncc(-c3ccccc3)nc2cc1C	75
CO[C@@H]1[C@H](N(C)C(=O)c2ccccc2)C[C@H]2O[C@]1(C)n1c3ccccc3c3c4c(c5c6ccccc6n2c5c31)C(=O)NC4	3
CC(=O)c1ccc(N2CCOCC2)cc1O	95
COc1ccc(C(=O)Nc2sc3c(c2C(N)=O)CCCC3)cc1OC	46
CO[C@H]1[C@@H](OC)C[C@H](C)[C@@H](OC)C2=CC(=O)C=C(NC(=O)/C(C)=C/C=C/[C@H](OC)[C@@H](OC(N)=O)/C(C)=C/[C@@H]1C)C2=O	68
O=C1NC(=O)c2cc(Nc3ccc(F)cc3)c(Nc3ccc(F)cc3)cc21	120
Oc1n[nH]c2nnc(-c3c(-c4ccccc4)nn4ccccc34)cc12	2
O=Nc1c(-c2c(O)[nH]c3ccccc23)[nH]c2ccccc12	-2
N#CC(C#N)=C(N)/C(C#N)=C/c1ccc(O)cc1	62
c1ccc(-c2n[nH]c3c2oc2ccccc23)cc1	4

target: T1, Aurora kinase C (Homo sapiens) (UniProt Q9UQB9); details: at 1 µM
T1 sequence (whole entry): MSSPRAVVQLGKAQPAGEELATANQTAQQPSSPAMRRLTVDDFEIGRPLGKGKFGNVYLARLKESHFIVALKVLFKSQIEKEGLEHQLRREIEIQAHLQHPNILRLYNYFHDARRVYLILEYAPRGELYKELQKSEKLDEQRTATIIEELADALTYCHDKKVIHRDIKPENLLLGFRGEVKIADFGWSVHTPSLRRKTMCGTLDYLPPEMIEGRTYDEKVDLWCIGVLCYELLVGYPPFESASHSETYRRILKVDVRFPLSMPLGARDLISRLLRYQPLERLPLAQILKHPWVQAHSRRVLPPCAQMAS

SMILES	residual activity [%]
CCN(CC)CCCCN1c2ccccc2Oc2ccc(Cl)cc21	108
O=[N+]([O-])c1ccc(-c2nc(-c3ccc(F)cc3)c(-c3ccncc3)[nH]2)cc1	107
Cc1ccc(S(=O)(=O)/C=C/C#N)cc1	93
COc1cc2ncnc(Nc3ccc(NC(=O)c4ccccc4)cc3)c2cc1OC	44
Cn1nc2c3c(cccc31)C(=O)c1ccccc1-2	72
Cc1nc2cc3nc(-c4cccs4)cnc3cc2n1C	102
COc1cc2ncnc(N3CCN(C(=O)Nc4ccc(Oc5ccccc5)cc4)CC3)c2cc1OC	71
CC(C)n1cnc2/c(=N/c3cccc(Cl)c3)nc(NCCO)[nH]c21	74
Cc1cc(Nc2nc(-c3ccccc3)nc3ccccc23)n[nH]1	7
Cc1cncc2cccc(S(=O)(=O)N3CCCN(C(=O)CN)C[C@H]3C)c12	5
N#Cc1cnc2cnc(NCc3cccnc3)cc2c1Nc1ccc(F)c(Cl)c1	71
COc1ccc(S(=O)(=O)N(CCO)c2ccccc2CN(C)C/C=C/c2ccc(Cl)cc2)cc1	83
c1ccc2c(-c3ccncc3)c[nH]c2c1	66
c1ccc(-c2n[nH]cc2-c2ccnc3ccccc23)nc1	100
O=C(Nc1cccc(Nc2nccc(Nc3cccc(C(F)(F)F)c3)n2)c1)C1CC1	69
O=C1Nc2cc(Br)ccc2/C1=C1/Nc2ccccc2/C1=N\O	74

SMILES	residual activity [%]
COc1ccc(OC)c2c(=S)c3ccccc3[nH]c12	78
O=C1NC(=O)c2c1c1c3ccccc3[nH]c1c1[nH]c3cc(Br)ccc3c21	89
O=C(Nc1cccc(Nc2cc(Nc3cccc(C(F)(F)F)c3)ncn2)c1)C1CC1	90
N#CCCc1ccc2c(c1)-c1[nH]c3ccc([N+](=O)[O-])cc3c1CC(=O)N2	63
O=C1Nc2ccc(Br)cc2/C1=C\c1cc2c([nH]1)CCCC2	82
Nc1nc(Nc2ccc(S(N)(=O)=O)cc2)nn1C(=S)Nc1c(F)cccc1F	-2
Nc1cccc(-c2cc3c(Oc4cccc(O)c4)ncnc3[nH]2)c1	72
Cc1cc2ncc(-c3ccccc3)nc2cc1C	104
CO[C@@H]1[C@H](N(C)C(=O)c2ccccc2)C[C@H]2O[C@]1(C)n1c3ccccc3c3c4c(c5c6ccccc6n2c5c31)C(=O)NC4	62
CC(=O)c1ccc(N2CCOCC2)cc1O	106
COc1ccc(C(=O)Nc2sc3c(c2C(N)=O)CCCC3)cc1OC	97
CO[C@H]1[C@@H](OC)C[C@H](C)[C@@H](OC)C2=CC(=O)C=C(NC(=O)/C(C)=C/C=C/[C@H](OC)[C@@H](OC(N)=O)/C(C)=C/[C@@H]1C)C2=O	76
O=C1NC(=O)c2cc(Nc3ccc(F)cc3)c(Nc3ccc(F)cc3)cc21	92
Oc1n[nH]c2nnc(-c3c(-c4ccccc4)nn4ccccc34)cc12	84
O=Nc1c(-c2c(O)[nH]c3ccccc23)[nH]c2ccccc12	61
